Results on one sequence are retold here after paper PMC7862700, “An all-to-all approach to the identification of sequence-specific readers for epigenetic DNA modifications on cytosine”.

Holding throughout (test): DAPPL (digital affinity profiling via proximity ligation, sequencing); 10 mM Tris-HCl pH 7.5, 50 mM NaCl, 1 mM DTT, 4% glycerol, room temperature, 30 min; GST-TFs on glutathione beads, 16-mer random dsDNA library, 0.1% formaldehyde crosslink after washing; high values mean tight binding
One assay addresses T1, FEV (Homo sapiens, UniProt Q99581 1-238).
T1 sequence: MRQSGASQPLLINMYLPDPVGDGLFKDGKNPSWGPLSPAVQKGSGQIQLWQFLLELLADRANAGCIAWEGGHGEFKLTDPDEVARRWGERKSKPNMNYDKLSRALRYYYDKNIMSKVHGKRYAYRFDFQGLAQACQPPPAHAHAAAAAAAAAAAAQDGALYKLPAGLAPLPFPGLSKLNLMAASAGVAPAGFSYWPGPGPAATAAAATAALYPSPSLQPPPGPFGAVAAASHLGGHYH
The conditions noted are these: protein: recombinant; tags: N-terminal GST; dsDNA, one strand shown. In a few lines:
(§1)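 Binding signal is each hexamer's read frequency for a factor divided by its frequency in the tag-only sample. The factors were GST-fused human transcription factors from yeast, captured on glutathione beads, DNA-barcoded and pooled with that sample. Pools were incubated with 200 nmole of a random double-stranded 16-mer DNA library in Tris/NaCl/DTT/glycerol buffer at room temperature for 30 min, then washed, crosslinked with 0.1% formaldehyde, proximity-ligated with BsaI/T4 ligase (1 h, 37 °C), PCR-amplified and sequenced on an Illumina NextSeq500.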

For the next assay, the target named is ETV5 (Homo sapiens, UniProt P41161 1-510). The conditions noted are these: protein: recombinant; tags: N-terminal GST; dsDNA, one strand shown. The gist of the method:
as §1

The next assay addresses HSF1 (Homo sapiens, UniProt Q00613 1-529). The conditions noted are these: protein: recombinant; tags: N-terminal GST; chain copies: 3; dsDNA, one strand shown. In a few lines: as §1
A further assay concerns the target T2, SPIC (Homo sapiens, UniProt Q8N5J4 1-248).
T2 sequence: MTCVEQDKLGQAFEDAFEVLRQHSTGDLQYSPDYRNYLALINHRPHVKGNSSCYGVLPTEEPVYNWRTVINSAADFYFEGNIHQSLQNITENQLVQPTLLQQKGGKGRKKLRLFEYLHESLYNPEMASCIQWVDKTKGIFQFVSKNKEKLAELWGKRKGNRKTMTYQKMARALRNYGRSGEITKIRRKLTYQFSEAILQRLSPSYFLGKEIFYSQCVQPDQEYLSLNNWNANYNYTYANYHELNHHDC
The conditions noted are these: protein: recombinant; tags: N-terminal GST; dsDNA, one strand shown. In a few lines:
as §1

A further assay has as its target ELF4 (Homo sapiens, UniProt Q99607 1-663). The conditions noted are these: protein: recombinant; tags: N-terminal GST; dsDNA, one strand shown. In a few lines: as §1
The target of another assay is T3, ELK4 (Homo sapiens, UniProt P28324-2 1-405).
T3 sequence: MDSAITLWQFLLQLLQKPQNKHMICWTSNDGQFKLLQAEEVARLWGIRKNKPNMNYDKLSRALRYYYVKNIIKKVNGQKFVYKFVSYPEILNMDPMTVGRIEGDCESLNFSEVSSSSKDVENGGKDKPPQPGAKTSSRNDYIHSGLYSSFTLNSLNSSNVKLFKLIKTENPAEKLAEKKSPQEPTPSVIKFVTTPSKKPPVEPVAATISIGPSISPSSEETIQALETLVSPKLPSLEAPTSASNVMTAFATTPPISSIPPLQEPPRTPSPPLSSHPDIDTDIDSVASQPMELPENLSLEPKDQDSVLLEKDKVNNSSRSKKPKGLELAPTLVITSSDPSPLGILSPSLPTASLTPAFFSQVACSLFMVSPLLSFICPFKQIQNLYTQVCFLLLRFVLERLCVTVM
The conditions noted are these: protein: recombinant; tags: N-terminal GST; dsDNA, one strand shown. In a few lines:
as §1

The target in a further assay is T4, ETV2 (Homo sapiens, UniProt O00321 1-342).
T4 sequence: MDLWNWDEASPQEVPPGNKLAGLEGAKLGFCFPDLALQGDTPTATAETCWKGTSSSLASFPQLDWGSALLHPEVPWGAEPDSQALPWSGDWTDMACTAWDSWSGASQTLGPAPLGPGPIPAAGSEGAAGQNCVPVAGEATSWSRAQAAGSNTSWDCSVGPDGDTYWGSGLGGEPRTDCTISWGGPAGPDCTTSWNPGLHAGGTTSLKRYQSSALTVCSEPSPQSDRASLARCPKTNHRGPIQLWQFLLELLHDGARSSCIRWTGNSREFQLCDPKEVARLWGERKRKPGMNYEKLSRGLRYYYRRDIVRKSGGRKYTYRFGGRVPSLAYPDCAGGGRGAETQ
The conditions noted are these: protein: recombinant; tags: N-terminal GST; dsDNA, one strand shown. The gist of the method: as §1

The next assay has as its target T5, ELF3 (Homo sapiens, UniProt P78545 1-371).
T5 sequence: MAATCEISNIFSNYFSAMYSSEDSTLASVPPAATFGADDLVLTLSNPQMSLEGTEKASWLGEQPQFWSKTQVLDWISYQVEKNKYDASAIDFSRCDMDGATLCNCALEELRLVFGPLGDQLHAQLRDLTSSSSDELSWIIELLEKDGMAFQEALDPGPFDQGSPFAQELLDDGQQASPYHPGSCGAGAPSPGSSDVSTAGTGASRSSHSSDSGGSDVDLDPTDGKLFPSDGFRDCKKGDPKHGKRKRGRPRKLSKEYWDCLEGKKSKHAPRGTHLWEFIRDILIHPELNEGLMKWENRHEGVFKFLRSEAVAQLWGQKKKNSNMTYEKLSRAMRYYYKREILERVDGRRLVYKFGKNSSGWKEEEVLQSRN
The conditions noted are these: protein: recombinant; tags: N-terminal GST; dsDNA, one strand shown. The gist of the method: as §1

Another assay addresses CRX (Homo sapiens, UniProt O43186 1-299). The conditions noted are these: protein: recombinant; tags: N-terminal GST; dsDNA, one strand shown. In a few lines: as §1
For the next assay, the target named is ETV1 (Homo sapiens, UniProt P50549 1-477). To be noted: protein: recombinant; tags: N-terminal GST; dsDNA, one strand shown. In a few lines: as §1
Another assay concerns the target T6, ERF (Homo sapiens, UniProt P50548 1-548).
T6 sequence: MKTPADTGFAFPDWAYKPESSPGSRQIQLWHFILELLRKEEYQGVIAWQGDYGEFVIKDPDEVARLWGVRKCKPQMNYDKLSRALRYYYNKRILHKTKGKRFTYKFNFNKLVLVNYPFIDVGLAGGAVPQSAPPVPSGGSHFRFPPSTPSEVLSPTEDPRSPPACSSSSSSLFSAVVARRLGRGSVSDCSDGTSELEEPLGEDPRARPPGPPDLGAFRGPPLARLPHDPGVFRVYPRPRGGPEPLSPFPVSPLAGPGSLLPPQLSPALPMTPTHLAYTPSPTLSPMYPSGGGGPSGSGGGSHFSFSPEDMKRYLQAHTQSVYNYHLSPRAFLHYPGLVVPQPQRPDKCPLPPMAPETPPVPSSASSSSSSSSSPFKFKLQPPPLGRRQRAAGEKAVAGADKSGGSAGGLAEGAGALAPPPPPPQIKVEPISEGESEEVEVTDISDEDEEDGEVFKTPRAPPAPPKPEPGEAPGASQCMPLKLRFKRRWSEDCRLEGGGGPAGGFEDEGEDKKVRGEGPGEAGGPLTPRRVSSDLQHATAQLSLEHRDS
To be noted: protein: recombinant; tags: N-terminal GST; dsDNA, one strand shown. In a few lines: as §1

A further assay addresses T7, ETV3L (Homo sapiens, UniProt Q6ZN32 1-361).
T7 sequence: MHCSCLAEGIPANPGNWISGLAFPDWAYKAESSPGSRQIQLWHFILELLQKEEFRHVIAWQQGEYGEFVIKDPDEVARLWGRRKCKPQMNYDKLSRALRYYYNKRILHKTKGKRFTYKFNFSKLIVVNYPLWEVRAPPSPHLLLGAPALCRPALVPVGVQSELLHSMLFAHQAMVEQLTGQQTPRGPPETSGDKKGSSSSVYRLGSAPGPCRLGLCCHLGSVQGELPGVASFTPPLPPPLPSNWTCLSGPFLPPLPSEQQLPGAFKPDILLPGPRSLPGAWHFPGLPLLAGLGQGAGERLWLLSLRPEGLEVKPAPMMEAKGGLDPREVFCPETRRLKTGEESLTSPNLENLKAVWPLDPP
The conditions noted are these: protein: recombinant; tags: N-terminal GST; dsDNA, one strand shown. In a few lines: as §1

The target of the next assay is T8, ETS2 (Homo sapiens, UniProt P15036 1-469).
T8 sequence: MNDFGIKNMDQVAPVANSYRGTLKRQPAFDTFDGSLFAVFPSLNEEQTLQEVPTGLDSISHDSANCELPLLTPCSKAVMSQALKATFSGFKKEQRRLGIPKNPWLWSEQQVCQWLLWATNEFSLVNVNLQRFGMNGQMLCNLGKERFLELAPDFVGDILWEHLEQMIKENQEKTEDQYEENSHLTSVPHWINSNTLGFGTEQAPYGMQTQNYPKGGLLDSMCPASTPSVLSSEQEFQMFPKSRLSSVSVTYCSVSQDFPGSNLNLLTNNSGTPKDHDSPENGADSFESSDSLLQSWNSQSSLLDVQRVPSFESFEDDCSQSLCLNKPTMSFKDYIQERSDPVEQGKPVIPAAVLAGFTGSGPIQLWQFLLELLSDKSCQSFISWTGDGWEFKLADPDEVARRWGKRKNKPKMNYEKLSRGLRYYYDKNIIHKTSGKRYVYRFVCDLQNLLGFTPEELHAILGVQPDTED
The conditions noted are these: protein: recombinant; tags: N-terminal GST; dsDNA, one strand shown. In a few lines:
as §1

A further assay deals with T9, SPDEF (Homo sapiens, UniProt O95238 1-335).
T9 sequence: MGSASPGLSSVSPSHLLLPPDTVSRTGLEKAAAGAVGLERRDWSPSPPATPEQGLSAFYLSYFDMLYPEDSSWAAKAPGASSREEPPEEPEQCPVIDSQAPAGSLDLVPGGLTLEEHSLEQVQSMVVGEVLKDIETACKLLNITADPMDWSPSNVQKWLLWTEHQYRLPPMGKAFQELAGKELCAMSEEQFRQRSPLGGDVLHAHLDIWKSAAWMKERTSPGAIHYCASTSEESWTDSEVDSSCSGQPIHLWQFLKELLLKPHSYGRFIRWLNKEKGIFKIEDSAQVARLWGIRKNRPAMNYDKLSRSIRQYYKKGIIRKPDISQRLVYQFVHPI
To be noted: protein: recombinant; tags: N-terminal GST; dsDNA, one strand shown. The gist of the method: as §1

The target in a further assay is T10, ETV7 (Homo sapiens, UniProt Q9Y603 1-341).
T10 sequence: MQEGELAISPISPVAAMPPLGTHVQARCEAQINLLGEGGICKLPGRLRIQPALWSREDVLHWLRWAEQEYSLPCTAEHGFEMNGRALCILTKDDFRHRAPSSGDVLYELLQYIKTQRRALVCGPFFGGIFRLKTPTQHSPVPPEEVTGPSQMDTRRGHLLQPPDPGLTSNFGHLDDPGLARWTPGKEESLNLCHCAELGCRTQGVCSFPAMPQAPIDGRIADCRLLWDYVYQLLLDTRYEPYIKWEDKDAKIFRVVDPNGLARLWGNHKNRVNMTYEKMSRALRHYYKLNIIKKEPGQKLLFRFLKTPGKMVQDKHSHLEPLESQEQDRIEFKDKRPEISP
To be noted: protein: recombinant; tags: N-terminal GST; dsDNA, one strand shown. The gist of the method: as §1

The target in a further assay is T11, ELF5 (Homo sapiens, UniProt Q9UKW6-2 1-255).
T11 sequence: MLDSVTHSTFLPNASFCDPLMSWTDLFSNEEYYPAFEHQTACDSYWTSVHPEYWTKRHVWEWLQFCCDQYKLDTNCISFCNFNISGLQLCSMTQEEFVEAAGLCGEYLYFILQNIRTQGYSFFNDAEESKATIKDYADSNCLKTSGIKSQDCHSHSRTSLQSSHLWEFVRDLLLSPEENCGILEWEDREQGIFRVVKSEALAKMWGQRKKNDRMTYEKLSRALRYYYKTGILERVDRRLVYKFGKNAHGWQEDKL
To be noted: protein: recombinant; tags: N-terminal GST; dsDNA, one strand shown. The gist of the method: as §1

The target of a further assay is T12, ETV3 (Homo sapiens, UniProt P41162-2 1-143).
T12 sequence: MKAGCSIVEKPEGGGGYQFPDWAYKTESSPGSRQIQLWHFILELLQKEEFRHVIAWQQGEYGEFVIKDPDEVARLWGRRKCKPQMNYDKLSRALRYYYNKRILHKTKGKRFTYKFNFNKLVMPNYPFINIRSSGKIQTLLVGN
The conditions noted are these: protein: recombinant; tags: N-terminal GST; dsDNA, one strand shown. The gist of the method:
as §1

The target of the next assay is ETV6 (Homo sapiens, UniProt P41212 1-452). To be noted: protein: recombinant; tags: N-terminal GST; dsDNA, one strand shown. The gist of the method: as §1
Sequence of ETV6 (P41212 whole entry): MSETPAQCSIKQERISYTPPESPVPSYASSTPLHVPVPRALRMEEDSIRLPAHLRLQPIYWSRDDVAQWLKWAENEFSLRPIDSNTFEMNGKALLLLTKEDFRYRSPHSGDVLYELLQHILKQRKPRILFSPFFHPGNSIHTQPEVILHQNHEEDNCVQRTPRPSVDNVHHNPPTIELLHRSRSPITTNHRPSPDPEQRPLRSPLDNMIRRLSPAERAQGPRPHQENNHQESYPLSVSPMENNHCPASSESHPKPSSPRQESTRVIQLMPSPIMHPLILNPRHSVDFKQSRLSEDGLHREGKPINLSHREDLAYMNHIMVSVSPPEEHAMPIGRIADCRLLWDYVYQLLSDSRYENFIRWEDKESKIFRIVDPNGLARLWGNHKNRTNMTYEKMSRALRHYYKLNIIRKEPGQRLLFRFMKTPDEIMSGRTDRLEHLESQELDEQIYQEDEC

Sequence of ETV5 (P41161 whole entry): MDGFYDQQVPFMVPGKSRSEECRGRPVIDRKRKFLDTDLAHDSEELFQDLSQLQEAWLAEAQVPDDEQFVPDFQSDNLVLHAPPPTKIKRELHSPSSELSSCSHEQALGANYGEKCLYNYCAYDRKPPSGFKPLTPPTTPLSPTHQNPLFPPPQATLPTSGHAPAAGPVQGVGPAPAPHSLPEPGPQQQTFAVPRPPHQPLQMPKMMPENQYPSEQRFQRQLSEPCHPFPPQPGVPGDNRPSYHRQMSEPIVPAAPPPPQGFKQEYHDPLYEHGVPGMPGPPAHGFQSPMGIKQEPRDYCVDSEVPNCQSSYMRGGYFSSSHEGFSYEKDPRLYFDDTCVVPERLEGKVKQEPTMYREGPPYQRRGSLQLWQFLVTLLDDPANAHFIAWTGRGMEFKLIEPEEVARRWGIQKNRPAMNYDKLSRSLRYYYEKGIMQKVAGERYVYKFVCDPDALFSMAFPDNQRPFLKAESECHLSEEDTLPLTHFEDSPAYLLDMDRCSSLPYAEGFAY
Sequence of ETV1 (P50549 whole entry): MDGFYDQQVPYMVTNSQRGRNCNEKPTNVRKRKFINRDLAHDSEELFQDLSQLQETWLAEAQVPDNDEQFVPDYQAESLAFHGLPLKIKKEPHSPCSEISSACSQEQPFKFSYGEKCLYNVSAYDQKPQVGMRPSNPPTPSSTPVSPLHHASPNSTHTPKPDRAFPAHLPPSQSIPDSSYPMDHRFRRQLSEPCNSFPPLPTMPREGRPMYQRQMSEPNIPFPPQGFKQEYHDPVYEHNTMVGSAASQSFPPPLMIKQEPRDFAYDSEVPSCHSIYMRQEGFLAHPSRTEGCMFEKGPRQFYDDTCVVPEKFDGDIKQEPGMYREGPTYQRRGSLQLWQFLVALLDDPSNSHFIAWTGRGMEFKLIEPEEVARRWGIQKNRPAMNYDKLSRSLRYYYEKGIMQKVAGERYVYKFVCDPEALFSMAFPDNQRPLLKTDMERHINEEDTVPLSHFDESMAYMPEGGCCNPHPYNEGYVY
Sequence of CRX (O43186 whole entry): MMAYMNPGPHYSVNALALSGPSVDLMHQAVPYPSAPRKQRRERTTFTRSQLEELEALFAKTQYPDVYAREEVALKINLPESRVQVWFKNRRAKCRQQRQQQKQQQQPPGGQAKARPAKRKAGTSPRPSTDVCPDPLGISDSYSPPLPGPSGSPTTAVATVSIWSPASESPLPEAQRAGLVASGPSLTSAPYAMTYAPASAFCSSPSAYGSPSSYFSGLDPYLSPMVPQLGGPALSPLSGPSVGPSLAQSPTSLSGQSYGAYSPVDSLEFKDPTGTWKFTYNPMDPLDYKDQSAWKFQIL
Sequence of ELF4 (Q99607 whole entry): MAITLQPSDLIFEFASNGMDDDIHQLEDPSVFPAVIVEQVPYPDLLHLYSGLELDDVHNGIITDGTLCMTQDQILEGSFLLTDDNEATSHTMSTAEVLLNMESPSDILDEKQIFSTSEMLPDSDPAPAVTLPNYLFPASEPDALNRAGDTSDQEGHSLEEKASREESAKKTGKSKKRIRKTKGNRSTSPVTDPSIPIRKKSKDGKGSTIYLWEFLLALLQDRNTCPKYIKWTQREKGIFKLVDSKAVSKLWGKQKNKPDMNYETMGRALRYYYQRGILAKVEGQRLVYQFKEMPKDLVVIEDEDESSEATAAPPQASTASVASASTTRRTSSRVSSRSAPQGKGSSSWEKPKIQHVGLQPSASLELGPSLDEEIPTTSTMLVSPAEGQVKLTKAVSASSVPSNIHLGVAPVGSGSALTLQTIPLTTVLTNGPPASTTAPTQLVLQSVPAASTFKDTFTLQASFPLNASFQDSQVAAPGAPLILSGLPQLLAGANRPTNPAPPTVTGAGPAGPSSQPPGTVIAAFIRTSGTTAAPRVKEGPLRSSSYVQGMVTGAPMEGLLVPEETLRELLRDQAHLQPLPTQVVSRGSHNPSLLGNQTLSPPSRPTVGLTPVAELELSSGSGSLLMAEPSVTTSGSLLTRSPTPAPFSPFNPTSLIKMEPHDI
Sequence of HSF1 (Q00613 whole entry): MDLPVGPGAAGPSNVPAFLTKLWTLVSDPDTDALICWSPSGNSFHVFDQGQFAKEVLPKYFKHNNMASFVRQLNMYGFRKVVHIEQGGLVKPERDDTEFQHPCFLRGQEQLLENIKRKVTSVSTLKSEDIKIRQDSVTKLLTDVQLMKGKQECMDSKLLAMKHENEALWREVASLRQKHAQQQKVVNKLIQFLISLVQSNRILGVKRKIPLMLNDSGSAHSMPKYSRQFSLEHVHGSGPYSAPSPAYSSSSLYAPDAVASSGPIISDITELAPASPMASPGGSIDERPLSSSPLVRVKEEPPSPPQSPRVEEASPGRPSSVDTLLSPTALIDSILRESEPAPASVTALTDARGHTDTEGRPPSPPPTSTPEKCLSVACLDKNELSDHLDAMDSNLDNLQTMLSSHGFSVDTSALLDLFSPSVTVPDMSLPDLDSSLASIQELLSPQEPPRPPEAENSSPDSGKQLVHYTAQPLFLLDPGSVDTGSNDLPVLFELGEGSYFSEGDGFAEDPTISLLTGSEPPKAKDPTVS

Consider CTCGAG, for which the binding signal with FEV is 1.2 fold enrichment (6-mer frequency, TF over GST control); with ETV5, 1.26 fold enrichment (6-mer frequency, TF over GST control); with HSF1, 2 fold enrichment (6-mer frequency, TF over GST control); in the assay with SPIC, 1.44 fold enrichment (6-mer frequency, TF over GST control); in the assay with ELF4 it was 1.34 fold enrichment (6-mer frequency, TF over GST control); with ELK4, 1.31 fold enrichment (6-mer frequency, TF over GST control). Further, the binding signal was 1.64 fold enrichment (6-mer frequency, TF over GST control) in the assay with ETV2; 1.3 fold enrichment (6-mer frequency, TF over GST control) with ELF3; 1.26 fold enrichment (6-mer frequency, TF over GST control) with CRX; 1.2 fold enrichment (6-mer frequency, TF over GST control) in the assay with ETV1; 1.29 fold enrichment (6-mer frequency, TF over GST control) in the assay with ERF; 1.25 fold enrichment (6-mer frequency, TF over GST control) with ETV3L. For the same sequence, the binding signal with ETS2 is 1.17 fold enrichment (6-mer frequency, TF over GST control); in the assay with SPDEF, 1.16 fold enrichment (6-mer frequency, TF over GST control); with ETV7, 1.36 fold enrichment (6-mer frequency, TF over GST control); with ELF5, 1.16 fold enrichment (6-mer frequency, TF over GST control); with ETV3 it was 1.16 fold enrichment (6-mer frequency, TF over GST control); with ETV6, 1.32 fold enrichment (6-mer frequency, TF over GST control).
